# Test results reported in ChEMBL document CHEMBL3988442, “University of Dundee, Small-Polar-MMV Screening Library” (2021).
# For some assays here: Entries with a potency or affinity are not part of this list.
# What was measured:
# Design in all cases: scale not given: direction of the effect not stated beside the values
# [1] = target: Protein translocase subunit SecA (Escherichia coli (strain K12)) (UniProt P10408); assay: Assay to Identify E. coli SecA ATPase Inhibitors; format: functional; conditions: 30 µM
# Chain of Protein translocase subunit SecA (Escherichia coli (strain K12)) (P10408 whole entry): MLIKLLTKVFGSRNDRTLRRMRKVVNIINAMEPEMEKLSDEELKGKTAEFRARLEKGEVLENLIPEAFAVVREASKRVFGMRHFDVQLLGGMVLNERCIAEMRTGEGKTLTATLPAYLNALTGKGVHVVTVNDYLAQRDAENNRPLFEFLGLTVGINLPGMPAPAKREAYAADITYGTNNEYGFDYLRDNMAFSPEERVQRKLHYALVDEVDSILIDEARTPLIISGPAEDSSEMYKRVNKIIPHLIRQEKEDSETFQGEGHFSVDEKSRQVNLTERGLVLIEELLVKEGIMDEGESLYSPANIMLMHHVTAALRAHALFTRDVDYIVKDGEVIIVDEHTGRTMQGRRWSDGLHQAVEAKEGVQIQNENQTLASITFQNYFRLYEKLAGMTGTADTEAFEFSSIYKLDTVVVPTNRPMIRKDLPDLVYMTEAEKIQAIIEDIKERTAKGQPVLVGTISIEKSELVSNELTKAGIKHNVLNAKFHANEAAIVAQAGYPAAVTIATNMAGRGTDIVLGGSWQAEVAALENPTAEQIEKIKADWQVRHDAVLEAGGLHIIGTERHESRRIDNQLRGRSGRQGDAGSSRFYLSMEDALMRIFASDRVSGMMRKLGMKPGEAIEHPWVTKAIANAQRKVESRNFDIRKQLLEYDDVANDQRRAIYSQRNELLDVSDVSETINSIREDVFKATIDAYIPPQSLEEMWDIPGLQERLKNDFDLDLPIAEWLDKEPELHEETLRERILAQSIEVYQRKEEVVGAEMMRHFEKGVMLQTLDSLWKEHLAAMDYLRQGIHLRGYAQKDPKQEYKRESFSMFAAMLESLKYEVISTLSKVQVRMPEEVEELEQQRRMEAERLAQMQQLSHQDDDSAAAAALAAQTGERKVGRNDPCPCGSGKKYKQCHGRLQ
# [2] = target: T1, Ubiquitin-activating enzyme e1, putative (Leishmania donovani (strain BPK282A1)) (UniProt E9BSI1); assay: Leishmania donovani Ubiquitin Activating Enzyme (LdE1); format: functional; conditions: 30 µM
# T1 sequence (whole entry): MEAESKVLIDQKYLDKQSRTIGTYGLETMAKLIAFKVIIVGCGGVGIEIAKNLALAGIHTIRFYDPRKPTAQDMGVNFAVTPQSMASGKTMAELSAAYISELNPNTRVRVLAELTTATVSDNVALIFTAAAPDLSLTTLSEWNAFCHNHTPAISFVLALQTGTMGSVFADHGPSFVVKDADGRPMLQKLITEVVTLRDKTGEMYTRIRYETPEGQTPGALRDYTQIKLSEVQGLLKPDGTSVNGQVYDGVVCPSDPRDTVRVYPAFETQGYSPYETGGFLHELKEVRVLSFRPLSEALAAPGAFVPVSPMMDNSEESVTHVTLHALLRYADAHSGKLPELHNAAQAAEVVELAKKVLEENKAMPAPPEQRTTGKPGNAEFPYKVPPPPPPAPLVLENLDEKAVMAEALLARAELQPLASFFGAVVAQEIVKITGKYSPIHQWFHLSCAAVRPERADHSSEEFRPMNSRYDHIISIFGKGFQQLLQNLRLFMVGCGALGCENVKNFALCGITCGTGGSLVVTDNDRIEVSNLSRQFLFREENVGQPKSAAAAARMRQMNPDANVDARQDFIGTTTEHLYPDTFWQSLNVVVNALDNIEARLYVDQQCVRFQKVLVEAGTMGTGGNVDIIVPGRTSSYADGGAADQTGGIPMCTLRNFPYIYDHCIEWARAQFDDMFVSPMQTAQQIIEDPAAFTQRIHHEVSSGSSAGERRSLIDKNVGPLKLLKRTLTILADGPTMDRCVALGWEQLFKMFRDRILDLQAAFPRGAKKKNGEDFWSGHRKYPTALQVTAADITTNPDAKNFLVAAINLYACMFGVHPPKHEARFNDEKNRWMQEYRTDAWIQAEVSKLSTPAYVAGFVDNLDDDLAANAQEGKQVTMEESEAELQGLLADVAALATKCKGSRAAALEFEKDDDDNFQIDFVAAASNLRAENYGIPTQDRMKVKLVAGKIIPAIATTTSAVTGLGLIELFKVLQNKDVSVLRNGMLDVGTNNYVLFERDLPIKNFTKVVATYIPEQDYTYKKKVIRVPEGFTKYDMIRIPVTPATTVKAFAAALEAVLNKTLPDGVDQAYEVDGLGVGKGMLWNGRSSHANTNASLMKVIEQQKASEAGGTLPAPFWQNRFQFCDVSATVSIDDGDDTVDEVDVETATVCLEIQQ
# [3] = target: AMP-activated protein kinase, AMPK (Homo sapiens) (UniProt P54646+O43741+P54619+Q9UGJ0+Q9Y478+Q13131+Q9UGI9); assay: AMP-dependent Kinase enzyme assay. An in vitro enzyme assay that detects ADP turnover that is directly proportional to AMPK activity. This uses naive AMPK that is activated during the assay with MK-8722; format: functional; conditions: 30 µM
# [4] = target: Sialic acid-binding Ig-like lectin 9 (Homo sapiens) (UniProt Q9Y336); assay: Hs-Siglec9 ALPHAscreen SOP 20170721; conditions: 10 µM
# Chain of Sialic acid-binding Ig-like lectin 9 (Homo sapiens) (Q9Y336 whole entry): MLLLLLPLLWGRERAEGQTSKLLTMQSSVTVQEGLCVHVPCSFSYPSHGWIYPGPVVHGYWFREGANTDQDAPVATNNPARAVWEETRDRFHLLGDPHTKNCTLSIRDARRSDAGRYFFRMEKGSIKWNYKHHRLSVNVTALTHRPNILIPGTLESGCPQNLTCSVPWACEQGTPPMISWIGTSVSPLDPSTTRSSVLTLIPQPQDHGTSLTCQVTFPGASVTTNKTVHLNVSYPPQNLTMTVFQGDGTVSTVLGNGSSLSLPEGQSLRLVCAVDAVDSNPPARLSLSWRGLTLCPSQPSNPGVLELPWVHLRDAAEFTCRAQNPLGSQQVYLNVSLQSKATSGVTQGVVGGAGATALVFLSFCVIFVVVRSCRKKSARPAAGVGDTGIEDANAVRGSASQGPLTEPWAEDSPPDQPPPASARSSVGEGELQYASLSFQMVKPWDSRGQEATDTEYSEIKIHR
# Trypanosoma cruzi = assay: Trypanosoma cruzi phosphomannomutase and mannose-1-phosphate guanylyltransferase assay; format: functional; conditions: 10 µM
# [5] = target: T2, Arginase-2, mitochondrial (Homo sapiens) (UniProt P78540); assay: in vitro enzyme assay to detect the production of urea directly proportional to the activity of Arginase II; format: functional; conditions: 33.3 µM; note: in the data most compounds retested in dose-response had high values
# T2 sequence (whole entry): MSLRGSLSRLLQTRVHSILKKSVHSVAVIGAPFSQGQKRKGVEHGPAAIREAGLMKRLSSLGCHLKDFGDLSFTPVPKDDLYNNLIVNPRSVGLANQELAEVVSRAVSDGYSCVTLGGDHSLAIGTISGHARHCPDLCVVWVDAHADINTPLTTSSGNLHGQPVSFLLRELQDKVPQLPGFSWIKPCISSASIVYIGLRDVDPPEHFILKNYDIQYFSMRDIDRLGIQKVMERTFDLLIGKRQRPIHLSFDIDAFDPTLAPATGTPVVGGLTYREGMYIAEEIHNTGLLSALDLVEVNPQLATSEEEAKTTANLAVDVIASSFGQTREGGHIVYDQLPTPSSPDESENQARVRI
# [6] = target: T3, Proteasome subunit beta (Trypanosoma cruzi) (UniProt O96673); assay: Trypanosoma cruzi proteasome chymotrypsin-like activity (TcProtChymo) assay.; note: in the data most compounds retested in dose-response had high values; format: functional; conditions: 9.37 µM
# T3 sequence (whole entry): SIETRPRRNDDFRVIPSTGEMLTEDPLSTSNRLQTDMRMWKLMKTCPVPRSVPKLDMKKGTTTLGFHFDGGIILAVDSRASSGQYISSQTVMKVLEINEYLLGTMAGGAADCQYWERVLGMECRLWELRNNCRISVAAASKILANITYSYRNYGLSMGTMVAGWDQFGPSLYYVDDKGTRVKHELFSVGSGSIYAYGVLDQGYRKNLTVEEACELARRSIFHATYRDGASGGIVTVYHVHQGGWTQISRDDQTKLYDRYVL
# Homo sapiens = species: Homo sapiens; assay: To identify inhibition of the IFN signalling (Jak-Stat) pathway via expression of an eGFP reporter gene under the control of an IFN-stimulated response element (ISRE) containing MxA promoter.; format: functional; conditions: 30 µM
# [7] = target: T4, Tyrosyl-tRNA synthetase, putative (Trypanosoma cruzi (strain CL Brener)) (UniProt Q4DSP6); assay: Trypanosoma cruzi tyrosyl tRNA synthetase (TcYRS) _High Tyrosine SOP; format: functional; conditions: 30 µM; note: in the data most compounds retested in dose-response had high values
# T4 sequence (whole entry): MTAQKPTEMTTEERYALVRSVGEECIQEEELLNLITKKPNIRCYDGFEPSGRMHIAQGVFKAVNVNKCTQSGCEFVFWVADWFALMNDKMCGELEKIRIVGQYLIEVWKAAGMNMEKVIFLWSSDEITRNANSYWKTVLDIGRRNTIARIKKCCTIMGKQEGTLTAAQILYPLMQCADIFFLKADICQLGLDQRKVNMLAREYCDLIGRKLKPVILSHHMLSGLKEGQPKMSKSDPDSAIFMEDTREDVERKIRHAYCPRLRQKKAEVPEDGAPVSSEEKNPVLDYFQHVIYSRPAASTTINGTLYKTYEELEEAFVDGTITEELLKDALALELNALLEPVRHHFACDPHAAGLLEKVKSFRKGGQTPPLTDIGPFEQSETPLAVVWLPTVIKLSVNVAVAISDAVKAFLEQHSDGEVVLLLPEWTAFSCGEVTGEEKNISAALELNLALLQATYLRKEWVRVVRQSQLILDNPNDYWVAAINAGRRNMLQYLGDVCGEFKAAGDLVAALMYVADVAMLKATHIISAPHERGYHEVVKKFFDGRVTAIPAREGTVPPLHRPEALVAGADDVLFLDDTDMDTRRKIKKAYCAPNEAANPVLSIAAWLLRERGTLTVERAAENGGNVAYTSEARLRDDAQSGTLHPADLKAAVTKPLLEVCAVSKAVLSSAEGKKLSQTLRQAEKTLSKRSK
# [8] = target: T4, Tyrosyl-tRNA synthetase, putative (Trypanosoma cruzi (strain CL Brener)); assay: Trypanosoma cruzi tyrosyl tRNA synthetase (TcYRS) SOP; format: functional; conditions: 30 µM
# [9] = target: Chromo domain-containing protein 1 (Saccharomyces cerevisiae (strain ATCC 204508 / S288c) (Baker's yeast)) (UniProt P32657); assay: ScCHD-1 Enzyme Inhibition Assay; format: functional; conditions: 30 µM; note: in the data most compounds retested in dose-response had high values
# Chain of Chromo domain-containing protein 1 (Saccharomyces cerevisiae (strain ATCC 204508 / S288c) (Baker's yeast)) (P32657 whole entry, the tested form may be a part): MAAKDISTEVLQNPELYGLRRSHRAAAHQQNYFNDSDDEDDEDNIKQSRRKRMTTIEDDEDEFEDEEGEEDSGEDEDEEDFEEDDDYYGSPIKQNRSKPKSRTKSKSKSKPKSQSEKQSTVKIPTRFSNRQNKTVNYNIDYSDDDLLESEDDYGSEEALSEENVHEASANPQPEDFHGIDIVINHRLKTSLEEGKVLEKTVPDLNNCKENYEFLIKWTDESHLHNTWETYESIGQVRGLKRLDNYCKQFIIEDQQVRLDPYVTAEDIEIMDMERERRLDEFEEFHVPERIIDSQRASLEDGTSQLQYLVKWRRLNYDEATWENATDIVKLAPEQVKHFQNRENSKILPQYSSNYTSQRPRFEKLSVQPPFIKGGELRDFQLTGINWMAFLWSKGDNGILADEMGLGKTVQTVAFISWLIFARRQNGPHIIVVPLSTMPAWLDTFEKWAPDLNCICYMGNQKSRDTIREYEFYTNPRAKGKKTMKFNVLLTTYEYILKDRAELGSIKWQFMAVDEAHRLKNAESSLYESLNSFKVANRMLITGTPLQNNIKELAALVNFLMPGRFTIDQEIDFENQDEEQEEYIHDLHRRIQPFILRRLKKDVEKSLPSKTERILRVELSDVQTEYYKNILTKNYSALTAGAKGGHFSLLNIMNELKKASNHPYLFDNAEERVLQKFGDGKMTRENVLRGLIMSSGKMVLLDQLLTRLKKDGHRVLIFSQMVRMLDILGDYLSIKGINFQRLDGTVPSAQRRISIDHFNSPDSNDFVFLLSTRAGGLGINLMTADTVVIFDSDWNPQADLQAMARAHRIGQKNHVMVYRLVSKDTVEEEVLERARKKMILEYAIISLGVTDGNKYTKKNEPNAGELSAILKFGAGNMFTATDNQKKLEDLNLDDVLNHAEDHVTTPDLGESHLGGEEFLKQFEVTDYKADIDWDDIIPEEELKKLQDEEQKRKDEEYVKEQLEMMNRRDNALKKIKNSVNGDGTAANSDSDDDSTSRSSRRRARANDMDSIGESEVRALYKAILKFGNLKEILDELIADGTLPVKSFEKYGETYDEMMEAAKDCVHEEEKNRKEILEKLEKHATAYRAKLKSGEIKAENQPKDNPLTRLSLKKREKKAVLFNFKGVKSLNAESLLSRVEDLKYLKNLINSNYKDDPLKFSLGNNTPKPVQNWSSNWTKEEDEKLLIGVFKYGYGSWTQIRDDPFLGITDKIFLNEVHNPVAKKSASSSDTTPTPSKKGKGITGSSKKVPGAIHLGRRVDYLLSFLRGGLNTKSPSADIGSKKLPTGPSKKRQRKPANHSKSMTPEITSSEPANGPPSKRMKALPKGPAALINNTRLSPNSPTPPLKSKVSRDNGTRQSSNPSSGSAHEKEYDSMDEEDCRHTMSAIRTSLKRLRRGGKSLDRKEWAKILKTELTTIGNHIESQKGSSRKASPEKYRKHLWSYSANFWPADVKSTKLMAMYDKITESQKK
SMILES,Percent Effect [1],Percent Effect [2],Percent Effect [3],Percent Effect [4],Percent Effect (Trypanosoma cruzi),Percent Effect [5],Percent Effect [6],Percent Effect (Homo sapiens),Percent Effect [7],Percent Effect [8],Percent Effect [9]
Cc1cc(C)c2nc(CN3CCCC(c4cc[nH]n4)C3)cc(O)c2c1 (stereo unspecified),-1.83%,0%,3.31%,-3.01%,-3.28%,0%,8.62%,23.3%,3.7%,14.6%,-5.03%
Cc1cc(C)n(CC2CCCN2CC(=O)N(C)C)n1 (stereo unspecified),-2.72%,-2.7%,-5.85%,20%,-2.92%,-4.01%,9.19%,3.86%,-0.493%,1.24%,-0.0682%
COc1cccc(OCC2CCCN(C3CCN(C(C)=O)CC3)C2)c1 (stereo unspecified),-0.921%,5.41%,0.304%,-4.78%,-3.67%,1.43%,18.4%,-5.82%,4.76%,12.2%,-2.6%
Cc1cnc(C(=O)N2CCc3ncnc(C)c3CC2)cn1,-2.65%,0%,-0.0548%,5.51%,-1.39%,-2.79%,15.8%,19.6%,2.08%,11.1%,-2.02%
Cc1nc(C)n(C2CCCN(C(=O)c3ccc(F)cc3F)C2)n1 (stereo unspecified),-3.45%,0%,0.572%,-0.68%,2.73%,24.6%,11.2%,-8.13%,9.9%,18.3%,-7.11%
c1cc(CNCC2OCCc3cn(CC4CCOCC4)nc32)ccn1 (stereo unspecified),-0.867%,-37.8%,1.52%,-8.34%,1.86%,4.78%,29%,18.1%,6.49%,17.9%,1.56%
CCC(O)CN1CCN(C(=O)c2cccn2Cc2ccccc2)CC1 (stereo unspecified),-7.42%,10.1%,-1.72%,3.91%,-5.95%,-0.38%,-3.69%,20.8%,0.493%,11.4%,-3.89%
COc1ccc(CN2C[C@@H]3OCCN(CC4CCCO4)[C@@H]3C2)cc1 (stereo partly specified),-0.662%,10.8%,2.03%,-5.49%,6.16%,-4.78%,17.3%,3.23%,3.24%,12.8%,5.65%
Cc1cccnc1NC(=O)CSc1ccc2c(c1)OCCO2,-3.38%,-4.17%,-2.48%,-6.94%,-2.04%,-1.77%,8.42%,7.78%,0%,-2.56%,-2.02%
COc1ccc(C(C)N2CCN(Cc3nccn3C)CC2)cc1Cl (stereo unspecified),-3.06%,2.6%,-0.681%,9.44%,-1.87%,0.712%,11.3%,9.04%,2.91%,0%,-0.322%
Cc1cnn(CC2CCCCN2Cc2nnc(-c3ccco3)o2)c1 (stereo unspecified),-5.16%,13.5%,-9.36%,20.3%,3.11%,-5.61%,13.3%,7.01%,8.37%,18.5%,-11.7%
CC(=O)N1CCCN(C(=O)CCc2c(C)noc2C)CC1,-5.5%,18.4%,-6.52%,-3.87%,3.95%,0.766%,9.52%,9.31%,8.33%,19.5%,-11.2%
CC(=O)N1CCCN(C(=O)c2oc(Br)cc2C)CC1,-0.989%,10.8%,-1.11%,15.2%,2.12%,6.19%,21.4%,4.33%,2.65%,17.1%,-7.7%
O=C(O)C1CCCCN1C(=O)c1cccc(C(F)(F)F)c1 (stereo unspecified),-6.15%,13.2%,-2.92%,7.67%,1.4%,-2.88%,2.62%,-1.55%,4.43%,16.1%,3.59%
Cn1nnc2cc(C(=O)N3CCCC3Cc3ccccc3)ccc21 (stereo unspecified),-4.28%,2.74%,2.56%,2.89%,4.11%,-3.18%,5.68%,7.53%,0%,5%,-4.61%
CO[C@H]1CCN(Cc2cccc(C)n2)[C@@H]2CN(Cc3cccnc3)C[C@H]12,-4.37%,13.7%,-4.89%,7.4%,12.3%,-3.99%,15.5%,6.58%,5.21%,6.17%,-8.06%
